A selection: hits, their analogues and other compounds. The true share with any hit is near 16%.
TDP1 cell noCPT = qHTS for Inhibitors of human tyrosyl-DNA phosphodiesterase 1 (TDP1): qHTS in cells in absence of CPT; DT40 Tdp1-/- hTDP1 cells, no CPT, ATP luminescence, 48 h; Potency, µM (top dose mostly 46.2 µM), without a hit: at the top dose activity change, negative = growth inhibition, most hits filed as inhibitors; 420,000 tested, 15% active; also: potency is read from the fitted curve at half-maximal effect; % is scaled to controls: 0 for no effect and ±100 for the full control effect; nearly all actives have a fitted effect of over 55% in size
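Chicken DT40 Tdp1-/- cells complemented with human TDP1, screened without camptothecin (DMSO vehicle only), 400 cells/well. Compounds pin-transferred, cells incubated at 37 °C for at least 48 hr. Growth read as ATP-dependent luminescence (CellTiter-Glo, 30 min at RT).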
uPA surface inh = qHTS for Inhibitors of Cell Surface uPA Generation; cell surface uPA generation assay, qHTS; 330,000 tested, 0.31% active; Potency, µM (series often up to 38.3 µM), inactives show top-dose activity change, negative = inhibition, hits mostly inhibitors; active = well fitted inhibition curve with a large enough effect; inconclusive = small, poorly fitted or top-dose-only effect; inactive = no such curve, though single readings can be large or run the other way; tested in mouse RAW 264.7 cells; also: potency is read from the fitted curve at half-maximal effect; % is scaled to controls: 0 for no effect and ±100 for the full control effect; nearly all actives have a fitted effect of over 55% in size
DT40 TDP1 CPT = qHTS for Inhibitors of human tyrosyl-DNA phosphodiesterase 1 (TDP1): qHTS in cells in presence of CPT; chicken DT40 Tdp1-/-;hTDP1 cells + 20 nM CPT, ATP luminescence, 48 h; Potency, µM (doses to about 46.2 µM), for inactives: at the top dose activity change, negative = growth inhibition, hits mostly inhibitors; 420,000 tested, 12% active; also: potency is read from the fitted curve at half-maximal effect; % is scaled to controls: 0 for no effect and ±100 for the full control effect; nearly all actives have a fitted effect of over 55% in size
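Chicken DT40 Tdp1-/- cells stably complemented with human TDP1 were seeded at 400 cells/well in medium containing 20 nM camptothecin, exposed to pin-transferred compounds, and grown at 37 °C for at least 48 hr. Viability was read as ATP luminescence.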
TDP1 inh = qHTS Assay for Inhibitors of Tyrosyl-DNA Phosphodiesterase (TDP1); Tyrosyl-DNA phosphodiesterase 1 (Homo sapiens), Q9NUW8; recombinant TDP1, AlphaScreen DNA substrate cleavage; Potency, µM (series often up to 130 µM), without a hit: top-dose activity change, negative = inhibition, usual class: inhibitors; 350,000 tested, 0.28% active; also: potency is read from the fitted curve at half-maximal effect; % is scaled to controls: 0 for no effect and ±100 for the full control effect; nearly all actives have a fitted effect of over 40% in size
Target sequence (Q9NUW8 whole entry, looked up): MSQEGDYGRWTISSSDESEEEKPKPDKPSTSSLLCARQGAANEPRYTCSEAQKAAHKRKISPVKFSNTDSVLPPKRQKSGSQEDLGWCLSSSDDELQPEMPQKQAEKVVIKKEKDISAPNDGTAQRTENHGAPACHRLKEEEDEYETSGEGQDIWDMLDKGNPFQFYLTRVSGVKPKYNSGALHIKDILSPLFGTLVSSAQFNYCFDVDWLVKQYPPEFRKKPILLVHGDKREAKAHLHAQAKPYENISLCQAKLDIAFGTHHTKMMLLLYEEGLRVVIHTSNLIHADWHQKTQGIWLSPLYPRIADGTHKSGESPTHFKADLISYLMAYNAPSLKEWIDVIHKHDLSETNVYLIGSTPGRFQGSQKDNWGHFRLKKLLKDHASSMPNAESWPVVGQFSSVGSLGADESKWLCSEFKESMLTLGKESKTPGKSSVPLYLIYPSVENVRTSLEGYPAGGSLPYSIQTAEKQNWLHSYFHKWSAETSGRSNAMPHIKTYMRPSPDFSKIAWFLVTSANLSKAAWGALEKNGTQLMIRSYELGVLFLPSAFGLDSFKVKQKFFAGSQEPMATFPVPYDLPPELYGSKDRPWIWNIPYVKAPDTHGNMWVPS
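E. coli-derived human Tdp1, 1 nM final. Cpd preinc 15 min RT; substrate 15 nM final, 5 min RT; AS bead mix 10 ug/ml final, 10 min RT. Signal loss = tyrosine-FITC cleavage. No-enzyme wells = max signal.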
miR-21 reporter = qHTS Assay for Modulators of miRNAs and/orActivators of miR-21. AID 2288, 2010. HeLa miR-21 FLuc reporter, luciferase, 48 h. Potency, µM (top dose mostly 38.3 µM), without a hit: at the top dose activity change, positive = activation, hits mostly activators. 340,000 tested, under 10 active;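 also: % of control where 0% means no effect; miR-21 action dims this reporter so a rising signal means less miR-21 action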
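Luminescence from a firefly luciferase reporter carrying a miR-21 binding site downstream, stably expressed under a CMV promoter in HeLa cells that make miR-21 endogenously, reports miRNA modulation after 48 h compound exposure up to approximately 40uM final.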
An asterisk follows results filed as active. Unless noted, calls follow the shape of the dose curve; as a rule, active = well fitted curve in the direction sought with a large enough effect; inconclusive = small, poorly fitted or top-dose-only effect, or another doubt; inactive = no such curve, though single readings can be large; an effect the other way counts as inactive or inconclusive.

Screening CC(C)CN1CCC(=O)N(C(CSc2ccc(Br)cc2)Cc2ccccc2)CC1 (configuration not stated) returned TDP1 inh -3%.
For CCN1C=CC(=C2C(=O)c3ccccc3C2=O)C=C1 the results were TDP1 cell noCPT 15µM*, DT40 TDP1 CPT 16µM*, TDP1 inh 4% and miR-21 reporter inconclusive.
For COc1cccc(N2CCN(C(=O)c3cccn4c(=O)c5c(C)c(C)sc5nc34)CC2)c1 the results were TDP1 cell noCPT inconclusive, uPA surface inh 4%, DT40 TDP1 CPT -20%, TDP1 inh 4% and miR-21 reporter 0%.
`Cc1cccc(OCCSCc2nc3ccccc3[nH]2)c1` gave TDP1 cell noCPT 21µM*, uPA surface inh 12%, DT40 TDP1 CPT 16µM*, TDP1 inh 6% and miR-21 reporter -3%.
Screening CNC[C@H](CC1CCCCC1)NC[C@H](CO)NCC1(c2ccccc2)CC1 returned TDP1 cell noCPT 21µM*, uPA surface inh -9%, DT40 TDP1 CPT inconclusive and miR-21 reporter 18%.
Screening CC1Cc2ccccc2N1C(=O)C1CCCN(S(=O)(=O)c2cccc3cccnc23)C1 (configuration not stated) returned TDP1 cell noCPT 13µM*, uPA surface inh inconclusive, DT40 TDP1 CPT 13µM*, TDP1 inh 3% and miR-21 reporter 16%.
`CCC(=O)Nc1ccc2nc(SCCOc3ccc(C)cc3OC)sc2c1` gave TDP1 cell noCPT 15µM*, DT40 TDP1 CPT inconclusive, TDP1 inh 6% and miR-21 reporter -1%.
Screening Cc1cc(Br)cn2c(Cc3ccsc3)c(-c3cccc(Br)c3)nc12 returned TDP1 cell noCPT -28% and DT40 TDP1 CPT -11%.
`O=C(Nc1cccc2ccccc12)C12CC3CC(C1)CC(n1cnc([N+](=O)[O-])n1)(C3)C2` gave TDP1 cell noCPT 26µM*, uPA surface inh -10%, DT40 TDP1 CPT 23µM*, TDP1 inh 4% and miR-21 reporter 25%.
For COc1ccc(COC(=O)c2nc3nc(C)cc(C)n3n2)cc1F the results were TDP1 cell noCPT 3%, uPA surface inh 2%, DT40 TDP1 CPT 12%, TDP1 inh -6% and miR-21 reporter 0%.
Screening O=C(O)CC1c2ccccc2CCN1C(=O)Nc1cc(Cl)ccc1Cl (configuration not stated) returned TDP1 cell noCPT 21µM*, DT40 TDP1 CPT 21µM*, TDP1 inh 9% and miR-21 reporter -6%.
Screening CC(C)CCNC(=O)Nc1ccc2c(c1)N(Cc1ccccc1)C(=O)c1ccccc1S2 returned TDP1 cell noCPT inconclusive, DT40 TDP1 CPT 18µM*, TDP1 inh 5% and miR-21 reporter inconclusive.
Screening C#CCNC(=O)C[C@@H]1C[C@@]2(C(=O)OCC)CCCC=C2N(Cc2ccc3c(c2)OCO3)C1=O returned TDP1 cell noCPT -27% and DT40 TDP1 CPT -15%.
Screening CCOC(=O)c1cccc(NC(=O)Cn2c(=O)nc(-c3ccccc3F)c3cc(Cl)ccc32)c1 returned TDP1 cell noCPT inconclusive, DT40 TDP1 CPT inconclusive, TDP1 inh 6% and miR-21 reporter -2%.
Screening COC(=O)c1c(NC(=O)c2ccc(C(=O)c3ccccc3)cc2)sc2c1CC(C)(C)NC2(C)C returned TDP1 cell noCPT inconclusive and DT40 TDP1 CPT -14%.
For CCN1CCN(C(c2ccccc2)c2c(O)cc(C)n(CCOC)c2=O)CC1 (configuration not stated) the results were TDP1 cell noCPT -9%, DT40 TDP1 CPT -12%, TDP1 inh 5% and miR-21 reporter 3%.
For CCOc1cc(C(=O)N(C)CC(=O)Nc2cccc(F)c2)ccc1OCC(=O)N1CCCCC1 the results were TDP1 cell noCPT inconclusive, uPA surface inh -4%, DT40 TDP1 CPT -25% and TDP1 inh -9%.
